Out of some 290,000 compounds screened, about 3,000 (1%) were called active. This is one part of a sample in which actives are shown more often than they occur. Values without a mark were called inactive. Rule as the data show it: active = inhibition mostly above about 36% (no sharp cut-off); inactive = mostly below about 34%.
Assay: NOD1 signaling inhibitors, primary screen, cell-based, luminescence, uHTS (AID 1578);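 also: HEK-293T reporter cells stimulated with the NOD1 agonist gamma-tri-DAP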
Settings: NOD1-driven NF-kB luciferase reporter cells, at 4 µM, stronger effect = higher value

Compound	inhibition
O=C(c1ccc(S(=O)(=O)Nc2ccccc2)cc1)N1CCCCCCC1	-14.1%
COc1cccc(/C=C2\Sc3ccc(C(=O)NCc4cccnc4)cc3N(C)C2=O)c1	44.2%
O=C(CSc1nc2cccnc2n1Cc1ccccc1)NCc1ccco1	8.8%
COc1ccccc1OCCCC(=O)NC(C)c1ccccc1 (configuration not stated)	-14.4%
CCOC(=O)C1=C(C)N(c2ccccc2)C(=O)NC1c1cccc([N+](=O)[O-])c1 (configuration not stated)	-25.4%
COCCn1c(C)cc(C(=O)COC(=O)c2ccccc2Br)c1C	67.9% (active)
C/C(=N\NC(=O)c1ccncc1)c1ccc(NC(=O)c2ccc(Cl)cc2)cc1	7%
O=C(C1=NNCC1c1ccccc1)C1CO1 (configuration not stated)	-5.4%
O=[N+]([O-])c1cc([N+](=O)[O-])c(Oc2cccnc2Br)cc1NN1CCCCC1	5.9%
ClC(/C=N/n1cnnc1)=C/c1ccccc1	1.7%
O=C(CNc1ccccc1)N/N=C/c1ccc([N+](=O)[O-])o1	35%
O=C(NC1=C(NC2CCS(=O)(=O)C2)C(=O)c2ccccc2C1=O)c1ccccc1 (configuration not stated)	104% (active)
CC(=O)C1=C(O)C(=O)N(Cc2ccccc2)C1c1ccco1 (configuration not stated)	-9.8%
O=C(c1ccc(N2CCCC2)c([N+](=O)[O-])c1)N1CCN(c2ccccn2)CC1	-8.1%
CC(C)Oc1ccc(C(CC(=O)O)NC(=O)C2CCCCC2)cc1 (configuration not stated)	-11.6%
CC1=NC(C)(C)Cc2ccccc21	1.3%
O=C(C/C=N/OCc1ccc(Cl)cc1Cl)c1ccc(Cl)cc1	19.3%
O=C(COC(=O)c1ccco1)NC1CCCC1	-23.8%
CC(=O)c1ccc(-n2cc(-c3ccc(C(C)(C)C)cc3)[n+]3c2SCCC3)cc1	5.2%
CC(=O)Nc1ccc(NC(=O)COC(=O)/C(=C/c2ccccc2)n2nnnc2C)cc1	-15.3%
CCOc1ccccc1NC(=O)CSc1nc2c(c(=O)n1C)SC(C)C2 (configuration not stated)	-16.7%
CN(C)c1nc(C(F)(F)F)cc(=O)[nH]1	-21.2%
CCCC(=O)C1=C(O)C(C(=O)OC)C(C)(C)CC1=Nc1cccc2ccccc12 (configuration not stated)	53.5% (active)
CC(Sc1nc(-c2ccccc2)cc(C(F)(F)F)n1)C(=O)N1CCCC1 (configuration not stated)	-30.7%
COCCn1c(SCC(=O)NCC2CCCO2)nc2c(c1=O)SCC2 (configuration not stated)	-12.5%
CNC(=S)N/N=C/c1cn(Cc2ccc(F)cc2)c2ccccc12	-6.2%

Compound	inhibition
O=C(COC(=O)c1sc2cc(Cl)ccc2c1Cl)Nc1ncc(Cl)cc1Cl	-10.9%
Cc1nn(C)cc1-c1n[nH]c(=S)n1-c1ccc(F)cc1	-1.9%
O=C(O)c1cccc(Nc2nc3ccccc3nc2NS(=O)(=O)c2cccs2)c1	-74.2%
Cc1cc(C(=O)CCl)c(C)n1-c1ccon1	28.2%
COc1ccc(/C=N/NC(=O)C2C(C=C(Cl)Cl)C2(C)C)c(OC)c1 (configuration not stated)	-24.6%
O=C(O)CSCC(=O)N1N=C2/C(=C/c3ccccc3)CCCC2C1c1ccccc1 (configuration not stated)	-13.2%
COc1ccc(O)c(/C=N/NC(=S)Nc2cccc(S(=O)(=O)N(C)C)c2)c1	-37%
COc1cc(/C=N/NC(=O)c2sc(N)c(C#N)c2C)ccc1O	-14.2%
Cc1cccc(N=Nc2ccc(O)c3ncccc23)c1	108% (active)
COc1cc2ncnc(Nc3cccc(Cl)c3)c2cc1OC	45.3% (active)
Cc1ccc(CNC(=O)CNS(=O)(=O)c2cccc3nsnc23)cc1	-18.7%
COc1ccc(CNCc2ccc(F)cc2)c(OC)c1	-19.8%
c1ccc2oc(C3=NNC(=NC4CC4)SC3)cc2c1	86.6% (active)
COc1cccc(-c2nc(-c3ccncc3)no2)c1	-5.3%
CC1(C)C2C(Cl)(Cl)C2(C)c2ccccc2N1C=O (configuration not stated)	-3.3%
CN(c1ncnc(N)c1[N+](=O)[O-])C1CCS(=O)(=O)C1 (configuration not stated)	58% (active)
CC1CCCN(c2ncnc3c2cnn3-c2ccccc2)C1 (configuration not stated)	0.1%
Cc1nnsc1NC(=O)OCc1ccc(C(C)(C)C)cc1	58.9%
C=CCOc1ccc2ccccc2c1CNCCCN1CCOCC1	10%
Cc1csc2c(N3CCN(C(=O)Nc4ccccc4)CC3)ncnc12	7.4%
CCc1cc(-c2[nH]ncc2-c2ccc3c(c2)OCO3)c(O)cc1O	97.7% (active)
Fc1ccccc1Cn1cnc(NC(=S)NCCc2ccccc2)n1	47.4% (active)
Cc1ccsc1/C=N/N=C/c1sccc1C	76.7% (active)
Cc1ccc(S(=O)(=O)NC(CN2CCOCC2)=NCCNS(=O)(=O)c2ccccc2)cc1	31.6%
COc1ccc(CCn2ccc(O)c(Cc3ccc(Cl)cc3Cl)c2=O)cc1OC	-2.8%
CCc1ccc(-c2cn3nc(C)c(C)nc3n2)cc1	76.1% (active)

Compound	inhibition
COc1cccc(C(=O)N2CCN(C(=O)C3CC3)CC2)c1	-26.7%
C=CCN1C(=O)C(CC(=O)O)SC1=Nc1ccc(C)cc1 (configuration not stated)	-23.8%
CC(C)N(Cc1ccccc1)C(=S)Nc1ccccc1F	-3.5%
Oc1ccc(NC(=S)N=Nc2c(O)[nH]c3ccccc23)cc1	-25.5%
CN(C)S(=O)(=O)c1cccc(C(=O)Nc2ccccc2N2CCCCC2)c1	-14.5%
O=S(=O)(NCc1nc2ccccc2[nH]1)c1ccccc1	-21.9%
c1ccc(Cc2nnc3sc(C4COc5ccccc5O4)nn23)cc1 (configuration not stated)	107% (active)
COc1ccc(C(=O)C2CCCN(Cc3ccc4nonc4c3)C2)c(OC)c1 (configuration not stated)	-21.3%
COC(=O)c1ccc(Cl)c(NC(=O)c2cccc([N+](=O)[O-])c2C)c1	-17.4%
O=C(N/N=C(/c1ccccc1)c1ccncc1)c1ccc2c(c1)OCO2	-26.7%
CCC(C)NC(=O)c1ccc2nc(Cc3ccc(OC)cc3)oc2c1 (configuration not stated)	-14.9%
CN(C(=O)COC(=O)/C=C/c1ccc(C(F)(F)F)cc1)C1CCS(=O)(=O)C1 (configuration not stated)	-16.9%
COc1ccc(NC(=O)Nc2cccc3ccccc23)cc1S(N)(=O)=O	25.8%
COc1ccc2[nH]c(C(=O)O)c(NS(=O)(=O)c3ccc(C)c(C)c3)c2c1	-3.1%
CCC(C)(C)NC(=S)Nc1ccccc1C	-38.1%
COc1ccc(-n2c(SCC(=O)Nc3cccc(C(=O)O)c3)nnc2-c2ccco2)cc1	-20.2%
O=C(N/N=C(\CC(=O)c1cccs1)C(F)(F)F)c1ccncc1	-3.7%
COc1ccc(C)cc1N=Nc1ccc(O)c2ncccc12	-31.6%
CCN(CC)CCNc1cc(C)nc2c1C(=O)C(=O)C=C2N1CCCCC1	101% (active)
CCOC(=O)N1CCN(C(=O)C2CCC(=O)N2C(C)C)CC1 (configuration not stated)	3.6%
Nc1nc(SCC(=O)Nc2ncc(C(F)(F)F)cc2Cl)n[nH]1	65.2% (active)
CCCN1C(=S)c2ccccc2C1c1ccccc1 (configuration not stated)	35.5%
Cc1nc(SCCOc2ccc(F)cc2)c2ccccc2n1	-33.3%
CCCCCCCn1c2c(c(=N)c3ccccc31)CCC2	77.4% (active)
CC(C)c1ccc(NC2CCCN(C(=O)c3ccc(N4CCOCC4)cc3)C2)cc1 (configuration not stated)	-4%
CC(=O)N1[C@H](Cc2ccccc2)C=C[C@]1(C)C(=O)NCc1ccccn1	-2.7%

Compound	inhibition
COc1cc(/C=N/Nc2ccccn2)ccc1O	7.2%
O=C(NCc1ccccc1)c1ccco1	-12.3%
Cc1nn(-c2ccccc2)c2c1P(=O)(O)/C(=C1\N(C)c3ccccc3C1(C)C)C=N2	-9%
COc1cccc(C(=O)NCc2ccc3c(c2)OCO3)c1OC	-33%
O=C(Cn1c(=O)c2sccc2n(Cc2ccc([N+](=O)[O-])cc2)c1=O)NCCc1ccccc1	-16.6%
CC1=CC(C)(C)N(C(=O)CN2C(=O)c3ccccc3C2=O)c2ccccc21	-18.1%
COc1ccc(OC)c(/C=N\NC(=O)c2ccc(-c3ccccc3)cc2)c1	-32%
Cc1[nH]n2c(=O)cc(C(C)C)nc2c1-c1ccccc1	-8.4%
CCN1CCN(C(=O)Cn2nc(C)c3sc4ccccc4c3c2=O)CC1	-12.8%
C=CCN(CC=C)CC(=O)Nc1cccc(Oc2cnccn2)c1	1.4%
Cc1cc(C)c(NC(=O)c2ccc3c(c2)C(=O)N(Cc2cccnc2)C3=O)c(C)c1	-0.6%
COc1ccc(C(=O)N/C(=C\c2cccc([N+](=O)[O-])c2)C(=O)Nc2cccc(C(=O)O)c2)cc1	-30.8%
COc1ccc(OCCOc2ccccc2[N+](=O)[O-])cc1	-19.1%
O=C(CS(=O)(=O)c1ccccc1)Nc1ncc([N+](=O)[O-])s1	-39%
Cc1cc(C)c(S(=O)(=O)c2ccccc2)c(OC(=O)c2c(F)cccc2F)n1	-38.9%
Cc1nc2ncnn2c(N2CCN(C(=O)c3cccc(F)c3)CC2)c1Cc1ccccc1	-1.9%
CN(Cc1cccnc1)C(=O)c1cc(COc2ccc3c(c2)CCCC3)on1	-46.9%
CCOC(=O)c1cnn(-c2ccccc2)c1-n1cccc1C(=O)C(=O)N(CC)CC	42.8% (active)
O=C(O)c1ccc(-c2cccc([N+](=O)[O-])c2)o1	9.4%
Cc1cccc(C(P(=O)(c2ccccc2)c2ccccc2)P(=O)(c2ccccc2)c2ccccc2)n1	-2.9%
CN1CCC(N(C)S(=O)(=O)c2ccc(NC(=O)COc3ccc(F)cc3Cl)cc2)CC1	-16.5%
COc1ccc(OC)c(NC(=O)C2CCN(c3ncccn3)CC2)c1	-1.7%
O=C(O)Cc1ccc(NC(=O)Cc2ccc3ccccc3c2)cc1	-30.6%
CNCCCOc1ccc(C)cc1Br	13.5%
